Laboratory results reported in PubChem BioAssay (NCATS).
Several values for one entry are separate records, joined by “and”; a condition that tells them apart may be missing. Equal values may be shown once. Records with an inconclusive call do not appear. Entries that show only a call come without a potency. Activity calls are given as the source filed them. Unless noted, calls come from the whole dose curve; as a rule, active = well fitted curve in the direction sought with a large enough effect; inconclusive = small, poorly fitted or top-dose-only effect, or another doubt; inactive = no such curve, though single readings can be large; an effect the other way counts as inactive or inconclusive.

How the values were obtained:
[1] = KB-8-5-11 P-gp reporter qHTS against the NCATS DSHEA and TCM libraries (AID 1919977)
In short: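 KB-8-5-11, 500 cells/well, DMEM/10% FBS without colchicine; 4 h attach; cpd titrations, 72 h, 37C/5% CO2; CellTiter-Glo, 30 min RT, luminescence.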

[2] = Cell Viability - BJ (AID 421; calls by dose curve;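 note: potency is the fitted concentration of half-maximal effect; cells exposed to compound for 40 hours at 37 °C before readout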); conditions: BJ fibroblast viability, qHTS
In short: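 Cytotoxicity as drop in intracellular ATP (CellTiter-Glo, 20 min RT) after 40 hr compound exposure of BJ fibroblasts at 37 °C. Titrations scaled between DMSO and 100 uM tamoxifen, Hill-fitted for AC50.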

[3] = Cell Viability - SK-N-SH (AID 435; calls by dose curve;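 note: potency is the fitted concentration of half-maximal effect; compound exposure lasted 40 h at 37 °C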); conditions: SK-N-SH neuroblastoma cell viability qHTS
In short: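 Luminescent ATP signal served as the viability read-out after 40 hours of compound treatment of human neuroblastoma SK-N-SH cells. Concentration-response data, scaled between DMSO and 100 uM tamoxifen, gave AC50 values by standard Hill modeling.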

[4] = Cellular Toxicity (caspase-3) Mesangial (AID 660);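 note: combined caspase 3 and 7 activity read by Caspase-Glo luminescence; cells exposed to compound for 16 h before the caspase read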
In short: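 Caspase 3/7 activation measured by Caspase-Glo 3/7 luminescence (20 min, room temperature) following 16 h exposure of mesangial cells (1000/well); AC50 from Hill-equation fit, normalized to DMSO and 100 uM tamoxifen.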

[5] = Cellular Toxicity (caspase-3) Renal Proximal Tubule (AID 667); conditions: renal proximal tubule cells; at 91.7 µM (top of the series), primary cells freshly taken from rat, solvent-only wells 0%, staurosporine 100% unless noted;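 note: cells exposed to compound for 16 hours at 37 °C before detection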
In short: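 AC50 derived by standard Hill fit of concentration-response data, normalized between DMSO basal and 10 uM staurosporine as 100% stimulation. Cells: primary rat kidney proximal tubule, 16 h treatment at 37 °C.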

[6] = Cell Viability - LYMP2-001 (AID 921); note: nearly all actives have a fitted effect of over 70% in size
In short: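 Steps: seed 2500 lymphoblastoid cells/well; 5 hr, 37 C; add compound; 24 hr, 37 C; CellTiter-Glo reagent, 30 min room temperature; read luminescence. Concentration-response modeled by Hill equation for AC50.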

[7] = Cell Viability - LYMP1-003 - Assay at 24 hr (AID 963)
In short: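 Concentration-response qHTS: ATP loss measured by CellTiter-Glo luminescence after 24 h compound exposure at 37 C. Cells were LYMP1-003 human lymphoblastoid, 2500 per well. AC50 derived via standard Hill equation modeling.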

[8] = Cell Viability - LYMP2-015 (AID 971); note: nearly all actives have a fitted effect of over 55% in size
In short: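 Cytotoxicity readout: decrease in intracellular ATP (CellTiter-Glo luminescence) in 2500 LYMP2-015 lymphoblastoid cells/well after 24 h compound exposure at 37 C. Concentration-response data fitted with the standard Hill equation to give AC50.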

[9] = Cell Viability - LYMP2-010 (AID 981); note: nearly all actives have a fitted effect of over 55% in size
In short: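 CellTiter-Glo ATP luminescence measured cytotoxicity after 24 h compound exposure at 37 C. LYMP2-010 cells were seeded at 2500/well, with tetraoctylammonium bromide as control; concentration-response curves gave AC50 values by the Hill equation.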

[10] = Cell Viability - LYMP2-012 (AID 982);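 note: cellular ATP by luciferase luminescence where a drop means cytotoxicity; cells exposed to compound for one day before reading; nearly all actives have a fitted effect of over 55% in size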
[11] = biological target: Bile acid receptor (Homo sapiens) (UniProt Q96RI1); test: qHTS assay for small molecule antagonists of farnesoid X receptor signaling (AID 588526; calls by dose curve)
In short: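 Antagonist mode: titrated compounds tested against chenodeoxycholic acid stimulation (normalized to 50 uM CDCA and DMSO) in GeneBLAzer HEK293T cells for 16 h. Beta-lactamase read by CCF4 fluorescence; IC50 from Hill fits.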

[12] = qHTS assay for small molecule antagonists of peroxisome proliferator-activated receptor delta signaling (AID 588535); conditions: HEK293T PPARd-UAS-bla, beta-lactamase FRET ratio, 18 h; 460 nm channel;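 note: cells co-treated with a PPAR-delta agonist as stimulator during compound exposure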
In short: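 Fluorescence from CCF4-loaded GeneBLAzer PPAR-delta-UAS-bla HEK293T cells (2 hrs RT loading) quantified reporter inhibition after an 18 hr, 37 C compound exposure across a titration.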

[13] = biological target: Peroxisome proliferator-activated receptor gamma (Homo sapiens) (UniProt P37231); test: qHTS assay for small molecule antagonists of peroxisome proliferator-activated receptor gamma signaling (AID 588537; active = well fitted inhibition curve with a large enough effect in the signal ratio, with a control signal flat, not every such curve was filed as active; the % refers to the signal ratio;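 note: reporter cells co-stimulated with 50 nM rosiglitazone agonist during compound treatment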)
In short: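 Fluorescence at 460 and 530 nm (405 nm excitation) reported beta-lactamase cleavage of CCF4 after 2 h room-temperature loading. HEK293 reporter cells in 1% charcoal/dextran-treated FBS had received compound and rosiglitazone for 16 h.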

[14] = qHTS assay for small molecule activators of the nuclear factor-kappa B (NF-kB) signaling pathway (AID 651749; active = well fitted activation curve with a large enough effect in the signal ratio; the % refers to the signal ratio); conditions: NF-kB-bla ME-180 cells, beta-lactamase FRET ratio, 16 h; activation: stronger effect = higher value
In short: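 In this qHTS format, compounds acting as activators increase NF-kB-driven beta-lactamase in ME-180 cells, measured as disrupted FRET after 16 hr exposure at 37C and 5% CO2.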

[15] = biological target: Peroxisome proliferator-activated receptor alpha (Homo sapiens) (UniProt Q07869); test: qHTS assay for small molecule agonists of the peroxisome proliferator-activated receptor alpha (PPARalpha) signaling pathway (AID 651778); conditions: PathHunter PPARalpha complementation, chemiluminescence, 6 h; stronger effect = higher value
In short: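 Enzyme-fragment complementation assay in which ligand-bound PPARalpha translocates and forms an active enzyme that generates chemiluminescence. Cells were plated overnight, exposed to compound for 6 hr at 37 C, and then given detection reagent for 60 min at room temperature.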

[16] = qHTS assay for cell viability of the p53RE-bla HCT-116 cell line (AID 743292); note: nearly all actives have a fitted effect of over 55% in size
In short: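 Compound-exposed HCT-116 (p53RE-bla) cells, 4,000 per well, were kept 16 h at 37 C following a 5 h preincubation. Cell number was estimated from total ATP by CellTiter-Glo luminescence read after 30 min at room temperature.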

[17] = MultiTox-Fluor Cytotoxicity Assay - LYMP1-003 - Live Cells (AID 962);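 note: cytotoxic hits lower the live-cell protease signal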
In short: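 Live-cell protease activity (GF-AFC substrate, 405/510 nm, 60 min at room temperature) after 16 h, 37 C compound exposure of human lymphoblastoid LYMP1-003 cells; concentration-response fitted to the Hill equation for AC50.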

[18] = biological target: Glucocorticoid receptor (Homo sapiens) (UniProt P04150); test: qHTS assay for small molecule agonists of glucocorticoid receptor signaling (AID 588532; active = well fitted curve in the direction sought with a large enough effect in the signal ratio, with a control signal flat; the % refers to the signal ratio); conditions: HeLa MMTV-bla, beta-lactamase ratio, agonist, 18 h; stronger effect = higher value; percent of dexamethasone control, DMSO zero
In short: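 HeLa GRE-bla reporter cells; 18 h compound exposure at 37 C; 2 h CCF4 loading at room temperature; fluorescence at 460 and 530 nm; EC50 by Hill equation.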

[19] = biological target: Retinoic acid receptor RXR-alpha (Homo sapiens) (UniProt P19793); test: qHTS assay for small molecule antagonists of retinoid X receptor alpha signaling (AID 588546; active = well fitted inhibition curve with a large enough effect in the signal ratio, with a control signal flat, not every such curve was filed as active; the % refers to the signal ratio;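 note: cells stimulated with 9-cis-retinoic acid as agonist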); conditions: HEK293T RXRa-UAS-bla, beta-lactamase ratio, antagonist mode
In short: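 Beta-lactamase reporter inhibition, read as CCF4 fluorescence ratio (ex 405, em 460/530 nm) after 2 h at RT. HEK293T UAS-bla cells, 2500/well, were stimulated with 9-cis-RA at 500 or 100 nM final alongside test compound for 18 h at 37 C.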

[20] = Cell Viability - LYMP2-022 (AID 987); note: nearly all actives have a fitted effect of over 55% in size
In short: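 Cytotoxicity read as decreased cellular ATP (CellTiter-Glo luminescence, 30 min room temperature) after 24 hours compound exposure of 2500 lymphoblastoid LYMP2-022 cells/well at 37 C. Concentration-response data fitted with standard Hill equation for AC50.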

Peroxisome proliferator-activated receptor gamma (Homo sapiens), sequence (P37231 whole entry, looked up): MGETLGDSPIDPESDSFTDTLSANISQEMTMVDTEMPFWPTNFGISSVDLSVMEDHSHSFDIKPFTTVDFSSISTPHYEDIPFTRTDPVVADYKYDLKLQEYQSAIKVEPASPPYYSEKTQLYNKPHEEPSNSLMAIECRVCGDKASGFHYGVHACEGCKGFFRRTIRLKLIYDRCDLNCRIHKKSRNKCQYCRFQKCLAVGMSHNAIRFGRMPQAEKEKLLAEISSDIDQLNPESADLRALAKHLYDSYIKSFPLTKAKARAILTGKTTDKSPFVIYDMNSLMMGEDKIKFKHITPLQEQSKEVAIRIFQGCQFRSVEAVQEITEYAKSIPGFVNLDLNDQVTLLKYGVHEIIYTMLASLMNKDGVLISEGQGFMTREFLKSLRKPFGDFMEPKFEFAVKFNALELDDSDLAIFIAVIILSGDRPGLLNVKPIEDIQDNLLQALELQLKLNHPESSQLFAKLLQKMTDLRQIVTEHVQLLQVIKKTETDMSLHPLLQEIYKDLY
Bile acid receptor (Homo sapiens), sequence (Q96RI1 whole entry, looked up): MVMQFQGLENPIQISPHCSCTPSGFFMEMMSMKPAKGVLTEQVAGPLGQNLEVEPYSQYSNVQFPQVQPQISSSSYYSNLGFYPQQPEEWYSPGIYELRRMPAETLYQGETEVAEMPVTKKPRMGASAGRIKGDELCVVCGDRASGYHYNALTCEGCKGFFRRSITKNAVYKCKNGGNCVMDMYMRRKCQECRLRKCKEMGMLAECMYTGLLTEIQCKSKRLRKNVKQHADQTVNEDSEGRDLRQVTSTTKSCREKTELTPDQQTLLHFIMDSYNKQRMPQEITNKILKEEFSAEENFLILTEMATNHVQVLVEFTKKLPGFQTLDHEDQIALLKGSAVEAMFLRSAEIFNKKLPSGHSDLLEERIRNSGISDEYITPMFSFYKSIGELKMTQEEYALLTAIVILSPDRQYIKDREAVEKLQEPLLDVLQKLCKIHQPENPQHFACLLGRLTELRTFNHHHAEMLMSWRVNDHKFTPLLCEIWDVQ
Peroxisome proliferator-activated receptor alpha (Homo sapiens), sequence (Q07869 whole entry, looked up, the tested form may be a part): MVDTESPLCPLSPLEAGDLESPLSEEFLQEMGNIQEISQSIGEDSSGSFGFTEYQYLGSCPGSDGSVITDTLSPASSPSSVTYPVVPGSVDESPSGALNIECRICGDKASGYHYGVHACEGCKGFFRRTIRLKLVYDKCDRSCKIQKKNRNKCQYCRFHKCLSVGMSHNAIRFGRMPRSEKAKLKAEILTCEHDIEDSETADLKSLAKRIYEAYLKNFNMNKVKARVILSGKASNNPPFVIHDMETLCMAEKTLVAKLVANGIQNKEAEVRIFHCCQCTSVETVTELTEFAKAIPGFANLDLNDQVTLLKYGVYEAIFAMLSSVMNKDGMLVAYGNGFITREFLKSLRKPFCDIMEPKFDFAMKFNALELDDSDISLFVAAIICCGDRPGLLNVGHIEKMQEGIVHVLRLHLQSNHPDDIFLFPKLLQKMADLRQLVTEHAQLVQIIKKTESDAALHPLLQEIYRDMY
Retinoic acid receptor RXR-alpha (Homo sapiens), sequence (P19793 whole entry, looked up): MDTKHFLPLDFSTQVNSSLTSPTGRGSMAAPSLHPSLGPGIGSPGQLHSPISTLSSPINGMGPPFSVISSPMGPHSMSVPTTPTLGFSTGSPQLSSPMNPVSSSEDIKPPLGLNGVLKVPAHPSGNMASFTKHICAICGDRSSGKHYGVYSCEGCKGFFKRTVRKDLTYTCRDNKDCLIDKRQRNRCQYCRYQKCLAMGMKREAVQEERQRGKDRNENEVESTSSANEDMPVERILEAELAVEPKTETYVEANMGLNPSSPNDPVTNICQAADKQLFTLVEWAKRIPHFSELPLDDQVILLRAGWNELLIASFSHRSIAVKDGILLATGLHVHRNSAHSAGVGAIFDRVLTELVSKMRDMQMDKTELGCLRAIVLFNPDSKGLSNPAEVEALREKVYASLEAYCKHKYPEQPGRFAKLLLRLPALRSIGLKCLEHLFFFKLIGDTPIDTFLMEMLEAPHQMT
Glucocorticoid receptor (Homo sapiens), sequence (P04150 whole entry, looked up): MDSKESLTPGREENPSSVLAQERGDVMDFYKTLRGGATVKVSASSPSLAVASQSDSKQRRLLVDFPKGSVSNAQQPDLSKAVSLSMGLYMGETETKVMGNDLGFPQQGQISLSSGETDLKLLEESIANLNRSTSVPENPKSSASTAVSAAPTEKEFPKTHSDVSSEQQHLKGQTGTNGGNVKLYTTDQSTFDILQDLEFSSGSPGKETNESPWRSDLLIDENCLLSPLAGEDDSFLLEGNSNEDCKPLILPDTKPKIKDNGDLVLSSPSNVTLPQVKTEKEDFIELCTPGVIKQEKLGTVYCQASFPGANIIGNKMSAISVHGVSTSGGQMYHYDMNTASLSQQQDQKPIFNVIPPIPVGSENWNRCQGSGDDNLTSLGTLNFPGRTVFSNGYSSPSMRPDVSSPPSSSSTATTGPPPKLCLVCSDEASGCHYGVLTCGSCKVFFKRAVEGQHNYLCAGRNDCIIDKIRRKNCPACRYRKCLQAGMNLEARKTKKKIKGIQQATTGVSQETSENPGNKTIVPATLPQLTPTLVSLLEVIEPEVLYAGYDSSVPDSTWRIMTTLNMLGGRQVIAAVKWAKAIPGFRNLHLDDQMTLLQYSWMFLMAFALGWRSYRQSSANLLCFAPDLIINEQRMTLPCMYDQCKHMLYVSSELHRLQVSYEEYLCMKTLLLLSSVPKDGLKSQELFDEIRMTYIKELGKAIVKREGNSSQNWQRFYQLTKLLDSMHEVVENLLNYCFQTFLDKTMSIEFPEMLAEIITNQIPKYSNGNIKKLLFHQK

Compound: C=C[C@](C)(O)CCC=C(C)C
- Potency [1]: inactive

Compound: O=C(O[C@@H]1Cc2c(O)cc(O)cc2O[C@@H]1c1ccc(O)c(O)c1)c1cc(O)c(O)c(O)c1
- Potency [1]: inactive

Compound: C=C1CC[C@H](O)C/C1=C\C=C1/CCC[C@]2(C)[C@@H]([C@H](C)CC[C@H](C)C(C)C)CC[C@@H]12
- Potency [1]: inactive

Compound: O=c1cc(-c2ccc(O)c(O)c2)oc2cc(O[C@@H]3O[C@@H](CO)[C@@H](O)[C@@H](O)[C@H]3O)cc(O)c12
- Potency [1]: inactive

Compound: O=C(O)CC(O)(C(=O)O)C(O)C(=O)O (stereo unspecified)
- Potency [1]: inactive

Compound: COC1=C[C@@]23CCN(C)[C@H](Cc4ccc(OC)c(O)c42)C3=CC1=O
- Potency [1]: inactive

Compound: CCCCCCC/C=C/C(=O)CCc1ccc(O)c(OC)c1
- Potency [1]: inactive

Compound: CC(=O)O[C@H]1[C@H](O[C@H]2CC[C@]34C[C@]35CC[C@]3(C)[C@@H]([C@@]6(C)CC[C@@H](C(C)(C)O)O6)[C@@H](O)C[C@@]3(C)[C@@H]5C[C@H](O[C@@H]3O[C@H](CO)[C@@H](O)[C@H](O)[C@H]3O)[C@H]4C2(C)C)OC[C@@H](O)[C@@H]1O
- Potency [1]: inactive

Compound: C[C@@]12CC[C@@H]3[C@@](CC[C@H]4[C@@]3(C)CCC[C@@]4(C)C(=O)O)(CC1=O)C2
- Potency [1]: inactive

Compound: C=C1C[C@@]23CC[C@H]4[C@](C)(CCC[C@]4(C)C(=O)O[C@@H]4O[C@H](CO)[C@@H](O)[C@H](O)[C@H]4O)[C@@H]2CC[C@]1(O[C@H]1O[C@@H](CO)[C@H](O)[C@@H](O)[C@@H]1O)C3
- Potency [1]: inactive

Compound: CN=C=S
- Potency [2]: > 92 µM (inactive)
- Potency [3]: > 92 µM (inactive)
- outcome [4]: inactive
- caspase-3 activation [5]: -3.52% (inactive)
- Potency [6]: inactive
- Potency [7]: inactive
- Potency [8]: inactive
- Potency [9]: inactive
- Potency [10]: inactive
- outcome [11]: inactive
- max response [12]: 11.4%
- Potency [13]: inactive
- activation [14]: 0.411% (inactive) and -0.263% (inactive)
- max response [15]: -2.7% (inactive) and -1.5% (inactive)
- Potency [16]: inactive

Compound: CC(C)=CCC[C@](C)(O[C@@H]1O[C@H](CO)[C@@H](O)[C@H](O)[C@H]1O)[C@H]1CC[C@]2(C)[C@@H]1[C@H](O)C[C@@H]1[C@@]3(C)CC[C@H](O)C(C)(C)[C@@H]3[C@@H](O[C@@H]3O[C@H](CO)[C@@H](O)[C@H](O)[C@H]3O)C[C@]12C
- Potency [1]: inactive

Compound: Cc1ccccc1N
- Potency [2]: > 92 µM (inactive)
- Potency [3]: > 92 µM (inactive)
- outcome [4]: inactive
- Potency [6]: inactive
- Potency [17]: inactive
- Potency [7]: inactive
- Potency [8]: inactive
- Potency [9]: inactive
- max response [12]: 7.62%
- activation [14]: 0.244% (inactive) and -0.381% (inactive)
- max response [15]: -4.65% (inactive) and -3.69% (inactive)
- Potency [16]: inactive

Compound: CN(CC(=O)O)C(=N)N
- Potency [1]: inactive

Compound: CCCCCCCC/C=C/CCCCCCCCCC(=O)O
- Potency [1]: inactive

Compound: CCC[CH2][Sn]([Cl])([Cl])[Cl]
- Potency [2]: > 92 µM (inactive)
- Potency [3]: > 92 µM (inactive)
- outcome [4]: inactive
- caspase-3 activation [5]: 6.84% (inactive)
- Potency [6]: inactive
- Potency [17]: inactive
- Potency [7]: inactive
- Potency [9]: inactive
- outcome [11]: inactive
- activation [18]: -4.16% (inactive) and -3.24% (inactive)
- max response [12]: 31.1% and 8.78%
- Potency [13]: inactive
- max response [19]: -1.26% (inactive) and -2.57% (inactive)
- activation [14]: -0.955% (inactive) and -1.49% (inactive)
- max response [15]: 0.179% (inactive) and -1.51% (inactive)
- Potency [16]: inactive

Compound: C=CCc1ccc(OC)c(OC)c1
- Potency [1]: inactive

Compound: CCCCCCCCCCCC(=O)O
- Potency [1]: inactive

Compound: c1nc[nH]n1
- Potency [2]: > 92 µM (inactive)
- Potency [3]: > 92 µM (inactive)
- Potency [7]: inactive
- Potency [20]: inactive
- outcome [11]: inactive
- max response [12]: -9.48%
- activation [14]: 0.14% (inactive)
- max response [15]: 7.97% (inactive)

Compound: CCCCCCCCCCCCCCCCCCCCCCCCCCCCCCO
- activity change, negative = inhibition [1]: 8.26% [at 3.26 µM] (inactive)

Compound: C[C@]12CC[C@H]3[C@@H](CCC4=CC(=O)CC[C@@]43C)[C@@H]1CC[C@@H]2O
- Potency [2]: > 92 µM (inactive)
- Potency [3]: > 92 µM (inactive)
- Potency [6]: inactive
- Potency [13]: inactive
